Pf growth 48h: inhibits P. falciparum growth in the first generation, 48 h; Potency, µM (titrated, usually from 28.7 µM), hits mostly inhibitors; P. falciparum luciferase growth in erythrocytes, 48 h; 310,000 compounds, 5.9% hits
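Luciferase-expressing parasites in RBCs, 2% Hct / 0.1% parasitemia final; RPMI 1640 + 0.5% Albumax; 37 C, 5% CO2, one generation; luminescence read-out, lower signal = inhibition.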
HCMV antiviral: blocks human cytomegalovirus replication | HFF cells, HCMV-luciferase reporter, 72 h; hits give low values | activity change, negative = inhibition, % at 57.5 µM | 410,000 compounds, 4.5% hits | AID 1259415; in the data active means activity change below about -60%; inconclusive means no clear call, values can overlap the other calls; inactive means above about -39%
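After 16 h attachment at 37C, HFF cells received test compound and HCMV-luciferase (1 PFU/cell); reporter luminescence read 72 h later, data normalized against buffer-only and known inhibitor Salinomycin.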
Pf growth 96h: P. falciparum growth inhibition at 96 hours; Potency, µM (top dose mostly 28.7 µM), actives largely listed as inhibitors; AID 504834; P. falciparum luciferase reporter growth, 96 h; 320,000 compounds, 6.9% hits
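Parasite growth measured via integrated firefly luciferase reporter in P. falciparum. Infected erythrocytes at 2% hematocrit, 0.05% parasitemia final were treated 96 hours at 37 C under 5% CO2, and luminescence was read.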
HCV inhibitor: inhibitors of hepatitis C virus infection; Huh7.5.1 HCVcc-Cre infection, luciferase reporter, 44 h; Potency, µM (top dose mostly 41.8 µM), hits mostly inhibitors; 340,000 compounds, 3.4% hits; AID 651820
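A cell-based infection assay in which seeded cells (1,000 per well) receive test compound after 4 h, are inoculated with HCVcc-Cre at approximately 0.5 moi, and are incubated 44 h before luminescence detection.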
Numbers stand for hits. Shown are actives, neighbours in structure and some others; about 13% of the full set was active somewhere. Unless noted, the call rests on the fitted dose curve; in most records, active means well fitted inhibition curve with a large enough effect; inconclusive means small, poorly fitted or top-dose-only effect, or another doubt; inactive means no such curve, though single readings can be large or run the other way.

For COc1ccc(Br)cc1C(=O)NC(=S)Nc1ccc(CN2CCOCC2)cc1 the results were Pf growth 48h inconclusive, HCMV antiviral inactive, Pf growth 96h 4.7µM and HCV inhibitor inconclusive.
CCOc1ccc(C2=NC(c3ccncc3)=Nc3ccc(C)cc3N2)cc1OCC was read as HCMV antiviral inactive.
`O=C(Cc1ccc([N+](=O)[O-])cc1)Nc1ccc2c(c1)OCO2` gave Pf growth 48h inactive, HCMV antiviral inactive, Pf growth 96h inactive and HCV inhibitor inactive.
For Cc1ccccc1-c1cc(C(=O)NCc2cccc(Br)c2)n(CC2CC(c3cccnc3)=NO2)n1 (centres undefined) the results were HCMV antiviral inactive and HCV inhibitor inconclusive.
Screening O=S(=O)(c1ccccc1F)N1CCN(Cc2cc3c(cc2Br)OCCO3)CC1 returned Pf growth 48h inconclusive, HCMV antiviral inactive, Pf growth 96h 8.3µM and HCV inhibitor inconclusive.
COC12C(COC(N)=O)C3=C(C(=O)C(C)=C(N)C3=O)N1CC1C2N1C (centres undefined) was read as Pf growth 48h 0.93µM, HCMV antiviral -105, Pf growth 96h inconclusive and HCV inhibitor inconclusive.
Screening COc1cc(O)c(C(CC(=O)N2CCN(c3ccccc3)CC2)c2cc(OC)c(OC)c(OC)c2)c(OC)c1 (centres undefined) returned Pf growth 48h 12µM, HCMV antiviral inactive, Pf growth 96h 10µM and HCV inhibitor inactive.
Screening Cc1nc(-c2ccc(Cl)cc2)sc1CCNC(=O)C(=O)Nc1ccc2c(c1)OCCO2 returned HCMV antiviral inactive.
Screening CCOc1ccc(Nc2cc(C)c(C#N)c3nc4ccccc4n23)cc1 returned HCMV antiviral inactive.
Screening CCOC(=O)c1c(C)[nH]c(C)c1S(=O)(=O)N1CCC(C(=O)NCc2cccc(OC)c2)CC1 returned HCMV antiviral inactive.
Screening COc1ccc(OCC(=O)Nc2ccc3c(c2)nc(CCn2ccccc2=O)n3C)cc1 returned Pf growth 48h inconclusive, HCMV antiviral inconclusive, Pf growth 96h 5.2µM and HCV inhibitor inactive.
Screening C#CCOCCOCCOCCNc1nc(N2CCN(C(=O)CCCCCCCCCCNC(=O)Cn3cc(CCCCCN)nn3)CC2)nc(N2CCN(C(=O)CCCCCCCCCCNC(=O)[C@@H]([C@H](C)O)n3cc(C)nn3)CC2)n1 returned Pf growth 48h 0.33µM, Pf growth 96h 0.52µM and HCV inhibitor inactive.
`Cc1oc(-c2cccc(F)c2)nc1CN1CCCCC1CCn1cccn1` (centres undefined) gave Pf growth 48h 13µM, HCMV antiviral inactive, Pf growth 96h inactive and HCV inhibitor inactive.
COCCNC(=O)CCc1c(C)nc2c(c(C)nn2-c2ccc(C)cc2)c1C was read as Pf growth 48h inconclusive, HCMV antiviral inactive, Pf growth 96h inconclusive and HCV inhibitor inactive.
Cc1ccc(S(=O)(=O)N2CCN(C(=O)N3CCCC3)CC2)cc1 was read as Pf growth 48h inactive, HCMV antiviral inactive, Pf growth 96h inactive and HCV inhibitor inactive.
CC(Oc1ccc2c(-c3ccccc3)cc(=O)oc2c1)C(=O)NCC(O)c1ccccc1 (centres undefined) was read as Pf growth 48h inactive, HCMV antiviral inactive, Pf growth 96h inactive and HCV inhibitor 8.9µM.
Screening Cc1sc2ncnc(NCc3cccnc3)c2c1C returned Pf growth 48h inactive, HCMV antiviral -61, Pf growth 96h inactive and HCV inhibitor inconclusive.
For COc1ccc(OC)c2c1sc(=NC(=O)C1CC1)n2C the results were Pf growth 48h inactive, HCMV antiviral inactive, Pf growth 96h inactive and HCV inhibitor 14µM.
`Cc1nc2ccccn2c1C(=O)NNS(=O)(=O)c1ccc(C(C)(C)C)cc1` gave Pf growth 48h inactive, HCMV antiviral -63.5, Pf growth 96h inactive and HCV inhibitor inconclusive.
For O=C(Nc1nc2c(ccc3ccccc32)s1)c1ccco1 the results were Pf growth 48h inactive, HCMV antiviral inactive, Pf growth 96h inconclusive and HCV inhibitor 25µM.
`COc1cc(CN2CCC(N3CCC(C(=O)N4CCCC4)CC3)CC2)cc2c1OCO2` gave Pf growth 48h inactive, HCMV antiviral inactive, Pf growth 96h inactive and HCV inhibitor 10µM.
For O=C(NCC(=O)N(c1ccccc1)C(C(=O)NC1CCCC1)c1cccnc1)c1cccs1 (centres undefined) the results were Pf growth 48h inactive, HCMV antiviral inactive, Pf growth 96h inactive and HCV inhibitor inactive.
For COc1cccc(NC(=O)c2cc([N+](=O)[O-])ccc2NC(=O)CNCC2CCCO2)c1 (centres undefined) the results were Pf growth 48h inconclusive, HCMV antiviral inactive, Pf growth 96h inactive and HCV inhibitor inconclusive.
`CN1N=C(C(=O)NC2CCCc3c2cnn3-c2ccc(F)cc2F)CCC1=O` (centres undefined) gave Pf growth 48h inactive, HCMV antiviral inactive, Pf growth 96h inactive and HCV inhibitor inconclusive.
For O=C(CC(c1ccccc1)c1ccccc1)Nc1ccncc1 the results were Pf growth 48h inconclusive, HCMV antiviral inactive, Pf growth 96h 10µM and HCV inhibitor inactive.
For CCn1c(NC(=O)Nc2cccc(C)c2C)cc2sccc21 the results were HCMV antiviral inactive, Pf growth 96h 13µM and HCV inhibitor inactive.
`COc1ccc(-c2cc3ccc(O)c(CN4CCC(C)CC4)c3oc2=O)cc1` gave HCMV antiviral inactive.
Screening CN1CCc2c(sc3c2C(=O)NC(c2ccc(C(C)(C)C)cc2)N3)C1 (centres undefined) returned HCMV antiviral inactive.
Screening Cc1ccccc1Cn1cc(CCC(=O)NCc2cccc(Br)c2)c2ccccc21 returned HCMV antiviral inactive.
For CC(C)N1CCC2(CC1)Oc1ccc(Br)cc1C1CC(c3cccnc3)=NN12 (centres undefined) the results were Pf growth 48h inconclusive, HCMV antiviral inactive, Pf growth 96h 13.1µM and HCV inhibitor inactive.
For COc1ccc(C(=O)C2CCCN(Cc3cccn3-c3nccs3)C2)cc1F (centres undefined) the results were Pf growth 48h inconclusive, HCMV antiviral -64, Pf growth 96h inactive and HCV inhibitor inactive.
Screening CCOc1cc(/C=C/C(=O)c2ccc(OC)c(CN3CCOCC3)c2)cc(Br)c1O returned Pf growth 48h 13.1µM, HCMV antiviral -98.0, Pf growth 96h 9.28µM and HCV inhibitor inconclusive.
O=C(O)C(c1ccccc1)N1C(=O)c2cccc3cccc(c23)C1=O (centres undefined) was read as Pf growth 48h inactive, HCMV antiviral inactive, Pf growth 96h 1.5µM and HCV inhibitor inactive.
`CCN(CC)S(=O)(=O)c1ccc2c(c1)N(CC(=O)NCc1ccccc1)C(=O)C1CCCCN21` (centres undefined) gave HCMV antiviral inactive.
Screening Cc1noc(C)c1COC(=O)c1cc(=O)[nH]c2ccccc12 returned Pf growth 48h inactive, HCMV antiviral inconclusive, Pf growth 96h inactive and HCV inhibitor inactive.
